# Measured values: ChEMBL document CHEMBL3988442, “University of Dundee, Small-Polar-MMV Screening Library” (2021)
# For part of these data: Measured potencies and affinities stand elsewhere.
# Assays:
# Parameters in all cases: scale not given: direction of the effect not stated beside the values
# [1] = molecular target: Protein translocase subunit SecA (Escherichia coli (strain K12)) (UniProt P10408); assay: Assay to Identify E. coli SecA ATPase Inhibitors; format: functional; conditions: 30 µM
# [2] = molecular target: T1, Ubiquitin-activating enzyme e1, putative (Leishmania donovani (strain BPK282A1)) (UniProt E9BSI1); assay: Leishmania donovani Ubiquitin Activating Enzyme (LdE1); format: functional; conditions: 30 µM
# T1 sequence (whole entry): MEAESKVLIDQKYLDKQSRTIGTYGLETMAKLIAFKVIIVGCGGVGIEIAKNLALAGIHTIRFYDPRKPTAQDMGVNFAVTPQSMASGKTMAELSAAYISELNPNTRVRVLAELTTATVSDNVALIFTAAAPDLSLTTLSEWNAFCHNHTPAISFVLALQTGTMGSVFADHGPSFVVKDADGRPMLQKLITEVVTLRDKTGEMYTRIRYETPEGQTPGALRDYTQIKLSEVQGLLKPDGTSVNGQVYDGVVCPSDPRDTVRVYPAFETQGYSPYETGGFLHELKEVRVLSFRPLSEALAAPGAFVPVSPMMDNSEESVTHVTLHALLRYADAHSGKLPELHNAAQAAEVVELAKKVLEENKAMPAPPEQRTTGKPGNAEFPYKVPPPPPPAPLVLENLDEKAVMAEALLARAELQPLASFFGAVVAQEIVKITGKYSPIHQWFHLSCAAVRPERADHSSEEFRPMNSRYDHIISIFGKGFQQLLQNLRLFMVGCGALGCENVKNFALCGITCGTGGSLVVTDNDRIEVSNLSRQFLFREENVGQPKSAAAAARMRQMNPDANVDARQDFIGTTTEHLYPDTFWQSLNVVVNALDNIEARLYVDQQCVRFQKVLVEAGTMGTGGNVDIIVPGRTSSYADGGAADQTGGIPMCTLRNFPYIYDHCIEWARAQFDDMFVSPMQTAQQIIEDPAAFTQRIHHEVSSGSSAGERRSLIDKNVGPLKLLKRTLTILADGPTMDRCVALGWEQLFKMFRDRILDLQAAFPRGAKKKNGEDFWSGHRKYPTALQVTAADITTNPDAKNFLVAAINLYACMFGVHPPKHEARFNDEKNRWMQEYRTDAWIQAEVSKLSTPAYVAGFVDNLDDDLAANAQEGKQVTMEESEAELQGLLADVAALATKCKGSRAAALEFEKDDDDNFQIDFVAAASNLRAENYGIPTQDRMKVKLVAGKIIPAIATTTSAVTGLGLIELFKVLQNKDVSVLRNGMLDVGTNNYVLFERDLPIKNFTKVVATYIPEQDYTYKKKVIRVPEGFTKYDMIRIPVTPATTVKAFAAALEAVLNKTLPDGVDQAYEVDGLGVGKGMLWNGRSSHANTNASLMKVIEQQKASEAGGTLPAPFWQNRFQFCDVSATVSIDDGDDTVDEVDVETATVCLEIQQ
# [3] = molecular target: AMP-activated protein kinase, AMPK (Homo sapiens) (UniProt P54646+O43741+P54619+Q9UGJ0+Q9Y478+Q13131+Q9UGI9); assay: AMP-dependent Kinase enzyme assay. An in vitro enzyme assay that detects ADP turnover that is directly proportional to AMPK activity. This uses naive AMPK that is activated during the assay with MK-8722; format: functional; conditions: 30 µM
# [4] = molecular target: Sialic acid-binding Ig-like lectin 9 (Homo sapiens) (UniProt Q9Y336); assay: Hs-Siglec9 ALPHAscreen SOP 20170721; conditions: 10 µM
# Trypanosoma cruzi = assay: Trypanosoma cruzi phosphomannomutase and mannose-1-phosphate guanylyltransferase assay; format: functional; conditions: 10 µM
# [5] = molecular target: T2, Arginase-2, mitochondrial (Homo sapiens) (UniProt P78540); assay: in vitro enzyme assay to detect the production of urea directly proportional to the activity of Arginase II; format: functional; conditions: 33.3 µM; further: in the data most compounds retested in dose-response had high values
# T2 sequence (whole entry): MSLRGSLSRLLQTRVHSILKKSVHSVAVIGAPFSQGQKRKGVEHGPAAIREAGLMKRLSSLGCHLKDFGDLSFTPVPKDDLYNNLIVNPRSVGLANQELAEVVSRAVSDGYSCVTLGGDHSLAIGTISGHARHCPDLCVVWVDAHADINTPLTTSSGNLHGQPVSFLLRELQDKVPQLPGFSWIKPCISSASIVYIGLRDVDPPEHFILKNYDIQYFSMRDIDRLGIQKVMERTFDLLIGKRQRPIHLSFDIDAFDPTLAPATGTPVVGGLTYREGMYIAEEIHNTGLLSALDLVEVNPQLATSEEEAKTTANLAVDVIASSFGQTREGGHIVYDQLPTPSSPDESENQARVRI
# [6] = molecular target: T3, Proteasome subunit beta (Trypanosoma cruzi) (UniProt O96673); assay: Trypanosoma cruzi proteasome chymotrypsin-like activity (TcProtChymo) assay.; further: in the data most compounds retested in dose-response had high values; format: functional; conditions: 9.37 µM
# T3 sequence (whole entry): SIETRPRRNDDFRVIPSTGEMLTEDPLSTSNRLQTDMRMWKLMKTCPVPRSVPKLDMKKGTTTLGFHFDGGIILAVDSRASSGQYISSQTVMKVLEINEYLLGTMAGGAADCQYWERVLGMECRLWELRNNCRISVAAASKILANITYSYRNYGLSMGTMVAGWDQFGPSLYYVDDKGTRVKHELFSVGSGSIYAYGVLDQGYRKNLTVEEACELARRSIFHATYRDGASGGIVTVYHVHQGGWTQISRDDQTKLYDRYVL
# Homo sapiens = species on record: Homo sapiens; assay: To identify inhibition of the IFN signalling (Jak-Stat) pathway via expression of an eGFP reporter gene under the control of an IFN-stimulated response element (ISRE) containing MxA promoter.; format: functional; conditions: 30 µM
# [7] = molecular target: T4, Tyrosyl-tRNA synthetase, putative (Trypanosoma cruzi (strain CL Brener)) (UniProt Q4DSP6); assay: Trypanosoma cruzi tyrosyl tRNA synthetase (TcYRS) _High Tyrosine SOP; format: functional; conditions: 30 µM; further: in the data most compounds retested in dose-response had high values
# T4 sequence (whole entry): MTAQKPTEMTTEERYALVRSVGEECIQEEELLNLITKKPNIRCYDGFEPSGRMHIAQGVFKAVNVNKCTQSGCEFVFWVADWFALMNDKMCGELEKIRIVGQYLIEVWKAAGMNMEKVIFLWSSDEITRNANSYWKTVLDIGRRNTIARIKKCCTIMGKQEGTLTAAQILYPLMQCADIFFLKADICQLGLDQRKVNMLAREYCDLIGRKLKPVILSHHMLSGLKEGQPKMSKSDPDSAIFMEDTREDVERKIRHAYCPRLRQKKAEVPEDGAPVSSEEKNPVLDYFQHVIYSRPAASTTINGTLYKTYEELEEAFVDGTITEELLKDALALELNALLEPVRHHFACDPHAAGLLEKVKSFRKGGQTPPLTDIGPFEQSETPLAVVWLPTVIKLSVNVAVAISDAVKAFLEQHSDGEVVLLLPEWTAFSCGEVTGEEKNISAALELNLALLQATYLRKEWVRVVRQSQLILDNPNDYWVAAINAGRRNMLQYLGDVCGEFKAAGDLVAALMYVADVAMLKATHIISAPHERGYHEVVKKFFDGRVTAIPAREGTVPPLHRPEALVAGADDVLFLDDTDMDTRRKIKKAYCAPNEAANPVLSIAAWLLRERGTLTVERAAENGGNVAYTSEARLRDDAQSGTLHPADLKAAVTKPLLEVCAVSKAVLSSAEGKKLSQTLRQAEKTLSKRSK
# [8] = molecular target: T4, Tyrosyl-tRNA synthetase, putative (Trypanosoma cruzi (strain CL Brener)); assay: Trypanosoma cruzi tyrosyl tRNA synthetase (TcYRS) SOP; format: functional; conditions: 30 µM
# [9] = molecular target: Chromo domain-containing protein 1 (Saccharomyces cerevisiae (strain ATCC 204508 / S288c) (Baker's yeast)) (UniProt P32657); assay: ScCHD-1 Enzyme Inhibition Assay; format: functional; conditions: 30 µM; further: in the data most compounds retested in dose-response had high values
# Sequence of Chromo domain-containing protein 1 (Saccharomyces cerevisiae (strain ATCC 204508 / S288c) (Baker's yeast)) (P32657 whole entry, the tested form may be a part): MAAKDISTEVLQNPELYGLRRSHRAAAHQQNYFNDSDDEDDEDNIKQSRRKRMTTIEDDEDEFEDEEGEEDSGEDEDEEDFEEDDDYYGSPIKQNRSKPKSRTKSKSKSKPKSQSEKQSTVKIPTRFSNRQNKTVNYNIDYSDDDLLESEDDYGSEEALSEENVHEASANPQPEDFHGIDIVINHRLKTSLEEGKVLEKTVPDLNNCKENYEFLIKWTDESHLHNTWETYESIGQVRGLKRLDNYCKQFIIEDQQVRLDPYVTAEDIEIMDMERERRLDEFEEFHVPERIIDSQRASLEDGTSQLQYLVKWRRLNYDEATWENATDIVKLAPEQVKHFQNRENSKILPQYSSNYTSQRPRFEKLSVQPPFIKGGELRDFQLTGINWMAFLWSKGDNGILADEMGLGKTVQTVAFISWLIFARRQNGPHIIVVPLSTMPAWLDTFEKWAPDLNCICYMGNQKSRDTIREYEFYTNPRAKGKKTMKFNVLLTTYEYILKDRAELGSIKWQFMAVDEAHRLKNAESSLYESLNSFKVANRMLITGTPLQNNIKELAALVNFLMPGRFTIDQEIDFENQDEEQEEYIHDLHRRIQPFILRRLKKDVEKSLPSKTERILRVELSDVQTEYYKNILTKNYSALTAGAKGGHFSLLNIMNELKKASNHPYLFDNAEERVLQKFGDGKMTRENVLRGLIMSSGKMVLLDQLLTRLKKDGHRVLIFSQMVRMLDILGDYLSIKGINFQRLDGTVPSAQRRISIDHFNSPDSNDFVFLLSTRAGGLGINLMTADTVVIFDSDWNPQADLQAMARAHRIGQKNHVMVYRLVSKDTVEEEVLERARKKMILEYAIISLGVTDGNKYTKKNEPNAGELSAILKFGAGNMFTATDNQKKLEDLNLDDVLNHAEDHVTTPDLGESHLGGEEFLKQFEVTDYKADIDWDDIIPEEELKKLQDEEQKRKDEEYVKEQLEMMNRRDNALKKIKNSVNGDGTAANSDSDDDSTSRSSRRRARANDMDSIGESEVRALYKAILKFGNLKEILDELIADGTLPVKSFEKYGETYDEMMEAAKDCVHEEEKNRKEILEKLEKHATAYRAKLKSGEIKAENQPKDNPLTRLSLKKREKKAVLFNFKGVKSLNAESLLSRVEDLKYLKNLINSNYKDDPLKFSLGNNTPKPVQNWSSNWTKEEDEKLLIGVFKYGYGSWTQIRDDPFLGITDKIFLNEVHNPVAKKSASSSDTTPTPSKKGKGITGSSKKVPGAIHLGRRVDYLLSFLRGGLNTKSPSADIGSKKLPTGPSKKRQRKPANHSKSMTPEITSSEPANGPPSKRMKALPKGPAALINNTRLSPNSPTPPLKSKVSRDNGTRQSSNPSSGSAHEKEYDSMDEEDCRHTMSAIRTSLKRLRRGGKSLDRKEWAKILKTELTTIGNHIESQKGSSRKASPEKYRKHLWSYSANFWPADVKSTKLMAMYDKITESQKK
# Sequence of Sialic acid-binding Ig-like lectin 9 (Homo sapiens) (Q9Y336 whole entry): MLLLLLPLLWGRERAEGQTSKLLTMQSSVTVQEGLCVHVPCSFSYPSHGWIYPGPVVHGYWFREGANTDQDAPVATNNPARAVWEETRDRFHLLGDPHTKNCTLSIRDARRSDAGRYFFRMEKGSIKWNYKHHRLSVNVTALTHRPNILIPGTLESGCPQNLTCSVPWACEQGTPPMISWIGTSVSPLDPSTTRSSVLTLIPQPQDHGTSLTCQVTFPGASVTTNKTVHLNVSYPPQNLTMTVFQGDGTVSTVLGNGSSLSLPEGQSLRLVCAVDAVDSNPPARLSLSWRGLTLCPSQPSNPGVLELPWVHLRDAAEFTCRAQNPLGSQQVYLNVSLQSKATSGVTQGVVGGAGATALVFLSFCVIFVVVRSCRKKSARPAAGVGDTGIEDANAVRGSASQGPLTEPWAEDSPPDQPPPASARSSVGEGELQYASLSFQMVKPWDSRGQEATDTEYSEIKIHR
# Sequence of Protein translocase subunit SecA (Escherichia coli (strain K12)) (P10408 whole entry): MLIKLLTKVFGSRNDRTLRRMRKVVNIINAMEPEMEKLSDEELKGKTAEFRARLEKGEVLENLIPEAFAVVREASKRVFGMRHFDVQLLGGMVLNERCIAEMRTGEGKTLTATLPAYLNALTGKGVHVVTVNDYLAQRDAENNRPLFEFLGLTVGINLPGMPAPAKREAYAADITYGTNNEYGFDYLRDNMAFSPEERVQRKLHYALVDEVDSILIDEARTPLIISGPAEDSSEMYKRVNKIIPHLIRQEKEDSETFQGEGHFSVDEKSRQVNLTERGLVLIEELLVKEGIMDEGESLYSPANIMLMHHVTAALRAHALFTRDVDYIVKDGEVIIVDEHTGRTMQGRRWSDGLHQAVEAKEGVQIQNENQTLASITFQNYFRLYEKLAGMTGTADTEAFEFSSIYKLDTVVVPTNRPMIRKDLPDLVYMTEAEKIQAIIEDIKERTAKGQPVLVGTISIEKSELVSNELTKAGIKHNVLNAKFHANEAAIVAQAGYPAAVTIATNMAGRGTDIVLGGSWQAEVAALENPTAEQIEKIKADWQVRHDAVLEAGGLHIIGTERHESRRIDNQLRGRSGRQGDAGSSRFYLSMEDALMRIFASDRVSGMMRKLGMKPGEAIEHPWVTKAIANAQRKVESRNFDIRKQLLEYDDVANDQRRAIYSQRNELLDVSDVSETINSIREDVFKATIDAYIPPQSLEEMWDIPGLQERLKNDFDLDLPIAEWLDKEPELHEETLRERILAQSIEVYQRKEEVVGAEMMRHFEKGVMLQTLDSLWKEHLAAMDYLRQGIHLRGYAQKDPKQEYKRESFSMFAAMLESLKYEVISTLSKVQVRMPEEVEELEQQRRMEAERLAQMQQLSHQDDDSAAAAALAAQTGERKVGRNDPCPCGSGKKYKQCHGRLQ
Compound,Percent Effect [1] [%],Percent Effect [2] [%],Percent Effect [3] [%],Percent Effect [4] [%],Percent Effect (Trypanosoma cruzi) [%],Percent Effect [5] [%],Percent Effect [6] [%],Percent Effect (Homo sapiens) [%],Percent Effect [7] [%],Percent Effect [8] [%],Percent Effect [9] [%]
CCOC(=O)N1CCC(C(=O)c2cc(F)ccc2F)CC1,-3.27,-2.63,4.38,-6.37,-1.69,4.98,-3.34,10.2,-1.47,-4.88,-0.881
CC(C)c1nnc2ccc(N3CCC(C(=O)Nc4nccs4)CC3)nn12,-2.74,9.33,5.47,1.19,3.54,-0.528,12.6,82.9,13.8,23.1,-2.21
O=C(CC1CN(Cc2ccccc2)CCO1)NC1CCCC1 (stereo unspecified),-6.09,24.3,-1.42,7.65,7.62,8.33,7.35,15.4,7.92,23.2,-6.96
c1cnc(NCc2noc3c2CN(CCN2CCCC2)CC3)nc1,-1.82,8,-2.08,10.5,3.48,-47.5,18.1,-3.46,6.25,22.5,-8.39
COc1cc(C(=O)N(Cc2cnn(C)c2)C(C)C)ccc1OCC(N)=O,-7.3,18.4,-10.1,-6.52,-5.32,0,10.4,9.36,0.493,6.17,-2.3
CN(Cc1nc(N)c2ccccc2n1)CC1CCCN1c1cccnn1 (stereo unspecified),-6.24,5.2,2.23,-2.05,11.8,-2.32,13.2,-8.77,6.67,18.8,-22.9
